Measured values taken from PubChem BioAssay (NCI).
About 79,000 compounds went through this panel and 15% of them were active in at least one assay; those are over-represented in the sample as a whole. Active and inactive are the calls of the source. No stated cut-off is given here; in the data, active means growth inhibition above about 70%; inactive means the rest.

Columns and labels:
[1] = NCI Yeast Anticancer Drug Screen. Data for the rad52 strain (AID 147);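 further: 0% = growth of vehicle-treated control cultures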; conditions: S. cerevisiae rad52 mutant growth inhibition, hits give high values
In short: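 The repair-mutant yeast strain was incubated with compounds, then growth was read and inhibition derived relative to vehicle.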

[2] = NCI Yeast Anticancer Drug Screen. Data for the wt1 strain (AID 149);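 further: 0% = growth of vehicle-treated wt1 cultures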; conditions: S. cerevisiae wt1 strain (SPY 50644) growth inhibition, hits give high values
In short: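 The wt1 strain was treated with compounds, and growth was compared with vehicle-treated cultures to give inhibition.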

[3] = NCI Yeast Anticancer Drug Screen. Data for the rad50EPP+ strain (AID 151);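 further: 0% = growth of vehicle-treated control cultures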; conditions: S. cerevisiae rad50 mutant strain, hits give high values
In short: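 Vehicle-normalised growth inhibition; rad50EPP+ yeast strain, altered in DNA damage repair, compound-treated.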

[4] = NCI Yeast Anticancer Drug Screen. Data for the mgt1 strain (AID 153); conditions: S. cerevisiae mgt1 mutant growth inhibition, hits give high values
In short: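 Vehicle-normalized growth inhibition is determined in mgt1 yeast, a strain selected for a defined alteration in DNA repair or cell cycle control.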

[5] = NCI Yeast Anticancer Drug Screen. Data for the rad50 strain (AID 155);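 further: 0% = growth of vehicle-only cultures of the same strain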; conditions: S. cerevisiae rad50 strain growth inhibition, hits give high values
In short: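 Cells are treated with compound, grown, and their growth is then scored against vehicle-only cultures of the same repair-deficient yeast strain.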

[6] = NCI Yeast Anticancer Drug Screen. Data for the mec2-1 strain (AID 157); conditions: S. cerevisiae mec2-1 strain, hits give high values
In short: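 Mutant yeast (mec2-1) grown with compound; growth inhibition relative to vehicle control reported.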

[7] = NCI Yeast Anticancer Drug Screen. Data for the rad14 strain (AID 159);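 further: 0% = growth of vehicle-treated control cultures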; conditions: S. cerevisiae rad14 strain growth inhibition, hits give high values
In short: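 Readout: yeast growth inhibition, referenced to vehicle-only cultures. Strain bears a defined alteration in DNA damage repair.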

[8] = NCI Yeast Anticancer Drug Screen. Data for the sgs1 mgt1 strain (AID 161);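 further: 0% = growth of cultures given vehicle only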; conditions: S. cerevisiae sgs1 mgt1 strain, hits give high values
In short: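 Compounds are added to genetically altered yeast, and growth is compared with cultures given vehicle alone to give percent inhibition.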

[9] = NCI Yeast Anticancer Drug Screen. Data for the CLN2oe strain (AID 163);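 further: 0% = growth of vehicle-only control cultures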; conditions: S. cerevisiae CLN2oe strain, hits give high values
In short: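 Compounds are applied to yeast harbouring a defined cell-cycle control change; reduced growth compared with vehicle-treated controls gives the value.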

[10] = NCI Yeast Anticancer Drug Screen. Data for the cln2 rad14 strain (AID 165);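 further: 0% = growth equal to vehicle treated cultures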; conditions: S. cerevisiae cln2 rad14 strain, hits give high values
In short: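 Readout is yeast growth inhibition versus vehicle-treated controls, using a strain with cln2 and rad14 alterations exposed to compound.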

[11] = NCI Yeast Anticancer Drug Screen. Data for the bub3 strain (AID 167); conditions: S. cerevisiae bub3 mutant strain, hits give high values
In short: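 Part of a panel of yeast mutants defective in DNA damage repair or cell cycle regulation. Each strain is grown with compound, and inhibition is calculated relative to solvent-treated cultures.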

[12] = NCI Yeast Anticancer Drug Screen. Data for the wt2 strain (AID 169);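 further: 0% = growth of vehicle-treated yeast cultures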; conditions: S. cerevisiae wt2 strain growth inhibition, hits give high values
In short: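 Against vehicle-treated controls, the growth of yeast exposed to each compound was compared, and the inhibition was recorded.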

[13] = NCI Yeast Anticancer Drug Screen. Data for the mlh1 strain (AID 171);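 further: 0% = growth of vehicle-treated control cultures of the same strain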; conditions: S. cerevisiae mlh1 strain growth inhibition, hits give high values
In short: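 Measured: yeast growth. Reference: vehicle-treated controls. Organism: strain with a defined alteration affecting DNA damage repair or cell cycle control, treated with compound.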

[14] = NCI Yeast Anticancer Drug Screen. Data for the sgs1 strain (AID 173);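 further: 0% = growth of vehicle-only control cultures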; conditions: S. cerevisiae sgs1 mutant, hits give high values
In short: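 Each compound was added to cultures of the altered yeast strain. Growth was recorded, and inhibition was derived by comparison with vehicle controls.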

[15] = NCI Yeast Anticancer Drug Screen. Data for the mlh1 rad18 strain (AID 175); conditions: S. cerevisiae mlh1 rad18 strain growth inhibition, hits give high values
In short: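 Genetically defined yeast (DNA repair-deficient) exposed to compounds; growth inhibition determined relative to vehicle.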

[16] = NCI Yeast Anticancer Drug Screen. Data for the rad18 strain (AID 177); conditions: S. cerevisiae rad18 mutant growth inhibition, hits give high values
In short: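 Vehicle-treated cultures served as the baseline for scoring compound-induced growth inhibition in DNA-repair-mutant yeast.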

[17] = at 5.0 µM (retest, dose inferred, filed as 0.5)
[18] = at 50.0 µM (retest, dose inferred, filed as 5.0)

Measured: growth inhibition

Cc1ccc(Cl)cc1NC(=O)OCCN(C)C(=O)Nc1cc(Cl)ccc1C
inactive: [1]; at 1.2 µM 7% | [1]; at 3.7 µM -12% | [1]; at 11.0 µM -36% | [1]; at 33.0 µM -21% | [1]; at 100.0 µM -1% | [2]; at 1.2 µM -30% | [2]; at 3.7 µM -35% | [2]; at 11.0 µM -38% | [2]; at 33.0 µM -30% | [2]; at 100.0 µM 34% | [3]; at 1.2 µM -26% | [3]; at 3.7 µM -20% | [3]; at 11.0 µM -14% | [3]; at 33.0 µM -6% | [3]; at 100.0 µM -11% | [4]; at 1.2 µM -29% | [4]; at 3.7 µM -28% | [4]; at 11.0 µM -29% | [4]; at 33.0 µM -24% | [4]; at 100.0 µM 2% | [5]; at 1.2 µM -26% | [5]; at 3.7 µM -34% | [5]; [17] 57% | [5]; at 11.0 µM -35% | [5]; at 33.0 µM -31% | [5]; at 100.0 µM 19% | [6]; at 1.2 µM -28% | [6]; at 3.7 µM -34% | [6]; [17] 57% | [6]; at 11.0 µM -36% | [6]; at 33.0 µM -31% | [6]; at 50.0 µM 61% | [6]; at 100.0 µM -21% | [7]; at 1.2 µM -26% | [7]; at 3.7 µM -25% | [7]; at 11.0 µM -31% | [7]; at 33.0 µM -39% | [7]; at 100.0 µM -15% | [8]; [17] -29% | [8]; [18] 32% | [8]; at 50.0 µM 37.6% | [9]; at 1.2 µM -48% | [9]; at 3.7 µM -28% | [9]; at 11.0 µM -48% | [9]; at 33.0 µM -33% | [9]; at 100.0 µM -26% | [10]; [17] 17% | [11]; at 1.2 µM -39% | [11]; at 3.7 µM -39% | [11]; [17] 13% | [11]; at 11.0 µM -42% | [11]; at 33.0 µM -36% | [11]; [18] 56% | [11]; at 50.0 µM 46.9% | [11]; at 100.0 µM 13% | [12]; at 1.2 µM -37% | [12]; at 3.7 µM -27% | [12]; at 11.0 µM -23% | [12]; at 33.0 µM -8% | [12]; at 100.0 µM 6% | [13]; at 1.2 µM -24% | [13]; at 3.7 µM -36% | [13]; at 11.0 µM -33% | [13]; at 33.0 µM -30% | [13]; at 100.0 µM 11% | [14]; at 1.2 µM -22% | [14]; at 3.7 µM -21% | [14]; at 11.0 µM -23% | [14]; at 33.0 µM -15% | [14]; at 100.0 µM 8% | [15]; [17] 45% | [15]; at 50.0 µM 62% | [16]; at 1.2 µM -27% | [16]; at 3.7 µM -35% | [16]; at 11.0 µM -33% | [16]; at 33.0 µM -37% | [16]; at 100.0 µM 15%
active: [5]; [18] 95% | [5]; at 50.0 µM 86% | [6]; [18] 93% | [10]; [18] 75% | [10]; at 50.0 µM 85.1% | [15]; [18] 98%

Cc1ccc2c3ccc4c(c3n(C)c2c1)C(=O)C=CC4=O
inactive: [1]; at 1.2 µM -55% | [1]; at 3.7 µM -66% | [1]; at 11.0 µM -53% | [1]; at 33.0 µM -37% | [1]; at 100.0 µM 22% | [2]; at 1.2 µM -22% | [2]; at 3.7 µM -16% | [2]; at 11.0 µM -18% | [2]; at 33.0 µM -1% | [2]; at 100.0 µM 33% | [3]; at 1.2 µM -3% | [3]; at 3.7 µM 24% | [3]; at 11.0 µM 31% | [4]; at 1.2 µM 20% | [4]; at 3.7 µM 11% | [4]; at 11.0 µM 22% | [4]; at 33.0 µM 40% | [5]; at 1.2 µM -4% | [5]; at 3.7 µM -5% | [5]; [17] 7% | [5]; at 11.0 µM 3% | [5]; at 33.0 µM 10% | [5]; [18] 49% | [5]; at 50.0 µM 57.8% | [5]; at 100.0 µM 53% | [6]; at 1.2 µM -22% | [6]; at 3.7 µM -11% | [6]; [17] 7% | [6]; at 11.0 µM -3% | [6]; at 33.0 µM 23% | [6]; [18] 42% | [6]; at 50.0 µM 51.5% | [6]; at 100.0 µM 66% | [7]; at 1.2 µM -9% | [7]; at 3.7 µM -12% | [7]; at 11.0 µM -9% | [7]; at 33.0 µM -6% | [7]; at 100.0 µM 59% | [8]; [17] 9% | [8]; [18] 58% | [8]; at 50.0 µM 67.2% | [9]; at 1.2 µM -5% | [9]; at 3.7 µM -4% | [9]; at 11.0 µM -3% | [9]; at 33.0 µM 9% | [9]; at 100.0 µM 27% | [10]; [17] 18% | [10]; [18] 50% | [10]; at 50.0 µM 33.7% | [11]; at 1.2 µM -14% | [11]; at 3.7 µM -1% | [11]; [17] 43% | [11]; at 11.0 µM -11% | [11]; at 33.0 µM 16% | [11]; at 50.0 µM 61.2% | [11]; at 100.0 µM 56% | [12]; at 1.2 µM -47% | [12]; at 3.7 µM -28% | [12]; at 11.0 µM -30% | [12]; at 33.0 µM -29% | [12]; at 100.0 µM 38% | [13]; at 1.2 µM -10% | [13]; at 3.7 µM -3% | [13]; at 11.0 µM 16% | [13]; at 33.0 µM 46% | [14]; at 1.2 µM -32% | [14]; at 3.7 µM -24% | [14]; at 11.0 µM -16% | [14]; at 33.0 µM 16% | [14]; at 100.0 µM 63% | [15]; [17] 21% | [15]; at 50.0 µM 68% | [16]; at 1.2 µM 4% | [16]; at 3.7 µM 14% | [16]; at 11.0 µM 15% | [16]; at 33.0 µM 39%
active: [3]; at 33.0 µM 76% | [3]; at 100.0 µM 91% | [4]; at 100.0 µM 78% | [11]; [18] 80% | [13]; at 100.0 µM 81% | [15]; [18] 77% | [16]; at 100.0 µM 82%

O=C(CC(=O)n1nc(-c2ccccc2)c(N=Nc2ccc(Cl)cc2)c1-c1ccccc1)Nc1cccc(Cl)c1
inactive: [1]; at 1.2 µM -4% | [1]; at 3.7 µM -1% | [1]; at 11.0 µM 1% | [1]; at 33.0 µM 0% | [1]; at 100.0 µM 0% | [2]; at 1.2 µM -2% | [2]; at 3.7 µM -3% | [2]; at 11.0 µM -5% | [2]; at 33.0 µM -4% | [2]; at 100.0 µM -5% | [3]; at 1.2 µM 1% | [3]; at 3.7 µM 8% | [3]; at 11.0 µM 14% | [3]; at 33.0 µM 26% | [3]; at 100.0 µM 29% | [4]; at 1.2 µM -5% | [4]; at 3.7 µM -5% | [4]; at 11.0 µM -7% | [4]; at 33.0 µM -4% | [4]; at 100.0 µM -6% | [5]; at 1.2 µM -2% | [5]; at 3.7 µM 1% | [5]; [17] 7% | [5]; at 11.0 µM 0% | [5]; at 33.0 µM 2% | [5]; [18] -3% | [5]; at 50.0 µM 48.1% | [5]; at 100.0 µM 2% | [6]; at 1.2 µM -4% | [6]; at 3.7 µM -4%
